Test results published in PubChem BioAssay (NCI).
Compounds without any hit were thinned out: in the full panel of roughly 79,000, 15% have a hit. Unmarked numbers belong to inactive results. The source made the active and inactive calls. Cut-off read from the data, not from the text of the source: active = growth inhibition above about 70%; inactive = the rest.

Experiments:
[1] = NCI Yeast Anticancer Drug Screen. Data for the rad52 strain (AID 147);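 note: 0% = growth of vehicle-treated control cultures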; conditions: S. cerevisiae rad52 mutant growth inhibition, active compounds read high
In short: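 Inhibition of yeast growth, referenced to vehicle controls, was the measured output for a strain with defective DNA damage repair.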

[2] = NCI Yeast Anticancer Drug Screen. Data for the wt1 strain (AID 149);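 note: 0% = growth of vehicle-treated wt1 cultures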; conditions: S. cerevisiae wt1 strain (SPY 50644) growth inhibition, active compounds read high
In short: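 Growth inhibition read against vehicle controls after compound exposure of the wt1 yeast strain.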

[3] = NCI Yeast Anticancer Drug Screen. Data for the rad50EPP+ strain (AID 151);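 note: 0% = growth of vehicle-treated control cultures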; conditions: S. cerevisiae rad50 mutant strain, active compounds read high
In short: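 Genetically defined yeast (rad50EPP+, DNA damage repair alteration) is grown with compound, and inhibition of growth is expressed relative to vehicle-treated controls.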

[4] = NCI Yeast Anticancer Drug Screen. Data for the rad50 strain (AID 155);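 note: 0% = growth of vehicle-only cultures of the same strain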; conditions: S. cerevisiae rad50 strain growth inhibition, active compounds read high
In short: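 Readout: growth inhibition relative to vehicle-treated cultures. Compound exposure was carried out in a genetically defined yeast strain deficient in DNA damage repair.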

[5] = NCI Yeast Anticancer Drug Screen. Data for the mec2-1 strain (AID 157); conditions: S. cerevisiae mec2-1 strain, active compounds read high
In short: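 Each compound was tested on mec2-1 yeast, a strain altered in DNA damage repair or cell cycle control. Growth inhibition is reported relative to vehicle.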

[6] = NCI Yeast Anticancer Drug Screen. Data for the rad14 strain (AID 159);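 note: 0% = growth of vehicle-treated control cultures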; conditions: S. cerevisiae rad14 strain growth inhibition, active compounds read high
In short: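 Growth inhibition vs vehicle controls; genetically altered yeast strain (DNA damage repair defect) treated with test compounds.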

[7] = NCI Yeast Anticancer Drug Screen. Data for the sgs1 mgt1 strain (AID 161);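 note: 0% = growth of cultures given vehicle only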; conditions: S. cerevisiae sgs1 mgt1 strain, active compounds read high
In short: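 Mutant yeast exposed to compound; growth scored against vehicle-only wells.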

[8] = NCI Yeast Anticancer Drug Screen. Data for the CLN2oe strain (AID 163);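 note: 0% = growth of vehicle-only control cultures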; conditions: S. cerevisiae CLN2oe strain, active compounds read high
In short: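 First, the altered yeast strain was treated with each compound; second, its growth was measured; finally, inhibition was derived by comparison with vehicle controls.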

[9] = NCI Yeast Anticancer Drug Screen. Data for the cln2 rad14 strain (AID 165);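 note: 0% = growth equal to vehicle treated cultures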; conditions: S. cerevisiae cln2 rad14 strain, active compounds read high
In short: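 Test compounds were added to cln2 rad14 yeast cultures; inhibition of growth was then determined by comparison with vehicle treatment.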

[10] = NCI Yeast Anticancer Drug Screen. Data for the bub3 strain (AID 167); conditions: S. cerevisiae bub3 mutant strain, active compounds read high
In short: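 Readout: yeast growth inhibition, expressed relative to vehicle-only wells. The test organism is a mutant strain from a panel with lesions in DNA repair or checkpoint genes.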

[11] = NCI Yeast Anticancer Drug Screen. Data for the wt2 strain (AID 169);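 note: 0% = growth of vehicle-treated yeast cultures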; conditions: S. cerevisiae wt2 strain growth inhibition, active compounds read high
In short: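 The panel's yeast strains carry defined changes in DNA repair or cell cycle genes. Each strain is grown with compound, and growth loss is scored relative to vehicle.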

[12] = NCI Yeast Anticancer Drug Screen. Data for the mlh1 strain (AID 171);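 note: 0% = growth of vehicle-treated control cultures of the same strain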; conditions: S. cerevisiae mlh1 strain growth inhibition, active compounds read high
In short: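 Inhibition values reflect reduced yeast growth in the presence of compound, referenced to vehicle controls, using a strain chosen for its alteration in DNA repair or cell cycle control.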

[13] = NCI Yeast Anticancer Drug Screen. Data for the sgs1 strain (AID 173);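 note: 0% = growth of vehicle-only control cultures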; conditions: S. cerevisiae sgs1 mutant, active compounds read high
In short: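 Vehicle-treated cultures served as reference for growth inhibition of a yeast strain altered in DNA damage repair or cell cycle control after compound exposure.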

[14] = NCI Yeast Anticancer Drug Screen. Data for the mlh1 rad18 strain (AID 175); conditions: S. cerevisiae mlh1 rad18 strain growth inhibition, active compounds read high
In short: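 Inhibition values reflect reduced growth of mutant yeast versus vehicle-treated controls following compound exposure; the mutations affect DNA damage repair.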

[15] = NCI Yeast Anticancer Drug Screen. Data for the rad18 strain (AID 177); conditions: S. cerevisiae rad18 mutant growth inhibition, active compounds read high
In short: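 Steps: expose repair-mutant yeast to compound; measure growth; express as inhibition relative to vehicle control.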

[16] = NCI Yeast Anticancer Drug Screen. Data for the mgt1 strain (AID 153); conditions: S. cerevisiae mgt1 mutant growth inhibition, active compounds read high
In short: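 In the mgt1 strain, test compounds were added and growth inhibition was determined relative to vehicle-treated controls.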

[17] = at 5.0 µM (retest, dose inferred, filed as 0.5)
[18] = at 50.0 µM (retest, dose inferred, filed as 5.0)

For `Cc1ccc(SSc2ccc(C)cc2[N+](=O)[O-])c([N+](=O)[O-])c1`, the growth inhibition ([1]; at 1.2 µM) was 5%, the growth inhibition ([1]; at 3.7 µM) was 19% and the growth inhibition ([1]; at 11.0 µM) was 38%. For the same compound, the growth inhibition ([1]; at 33.0 µM) was 77% (active), the growth inhibition ([1]; at 100.0 µM) was 86% (active) and the growth inhibition ([2]; at 1.2 µM) was -2%. It also gave a growth inhibition ([2]; at 3.7 µM) of 4%, a growth inhibition ([2]; at 11.0 µM) of 16% and a growth inhibition ([2]; at 33.0 µM) of 50%. The growth inhibition ([2]; at 100.0 µM) was 83% (active), the growth inhibition ([3]; at 1.2 µM) was 7% and the growth inhibition ([3]; at 3.7 µM) was 16%. For the same compound, the growth inhibition ([3]; at 11.0 µM) was 48%, the growth inhibition ([3]; at 33.0 µM) was 90% (active) and the growth inhibition ([3]; at 100.0 µM) was 87% (active). The growth inhibition ([4]; at 1.2 µM) was 8%, the growth inhibition ([4]; at 3.7 µM) was 15% and the growth inhibition [4, 17] was 54%. The growth inhibition ([4]; at 11.0 µM) was 33%, the growth inhibition ([4]; at 33.0 µM) was 68% and the growth inhibition [4, 18] was 90% (active). For the same compound, the growth inhibition ([4]; at 50.0 µM) was 69.5%, the growth inhibition ([4]; at 100.0 µM) was 86% (active) and the growth inhibition ([5]; at 1.2 µM) was -5%. The growth inhibition ([5]; at 3.7 µM) was 2%, the growth inhibition [5, 17] was 57% and the growth inhibition ([5]; at 11.0 µM) was 26%. The growth inhibition ([5]; at 33.0 µM) was 66%, the growth inhibition [5, 18] was 94% (active) and the growth inhibition ([5]; at 50.0 µM) was 78.7% (active). For the same compound, the growth inhibition ([5]; at 100.0 µM) was 86% (active), the growth inhibition ([6]; at 1.2 µM) was -6% and the growth inhibition ([6]; at 3.7 µM) was -10%. For the same compound, the growth inhibition ([6]; at 11.0 µM) was 10%, the growth inhibition ([6]; at 33.0 µM) was 74% (active) and the growth inhibition ([6]; at 100.0 µM) was 85% (active). The growth inhibition [7, 17] was -8%, the growth inhibition [7, 18] was 95% (active) and the growth inhibition ([8]; at 1.2 µM) was -11%. It also gave a growth inhibition ([8]; at 3.7 µM) of 0%, a growth inhibition ([8]; at 11.0 µM) of -9% and a growth inhibition ([8]; at 33.0 µM) of -5%. For the same compound, the growth inhibition ([8]; at 100.0 µM) was 72% (active), the growth inhibition [9, 17] was 37% and the growth inhibition [9, 18] was 86% (active). For the same compound, the growth inhibition ([10]; at 1.2 µM) was -3%, the growth inhibition ([10]; at 3.7 µM) was -3% and the growth inhibition [10, 17] was 26%. For the same compound, the growth inhibition ([10]; at 11.0 µM) was 2%, the growth inhibition ([10]; at 33.0 µM) was 84% (active) and the growth inhibition [10, 18] was 94% (active). The growth inhibition ([10]; at 100.0 µM) was 87% (active), the growth inhibition ([11]; at 1.2 µM) was -15% and the growth inhibition ([11]; at 3.7 µM) was -6%. The growth inhibition ([11]; at 11.0 µM) was 21%, the growth inhibition ([11]; at 33.0 µM) was 82% (active) and the growth inhibition ([11]; at 100.0 µM) was 85% (active). For the same compound, the growth inhibition ([12]; at 1.2 µM) was -14%, the growth inhibition ([12]; at 3.7 µM) was -8% and the growth inhibition ([12]; at 11.0 µM) was -1%. For the same compound, the growth inhibition ([12]; at 33.0 µM) was 66%, the growth inhibition ([12]; at 100.0 µM) was 87% (active) and the growth inhibition ([13]; at 1.2 µM) was 0%. For the same compound, the growth inhibition ([13]; at 3.7 µM) was 14%, the growth inhibition ([13]; at 11.0 µM) was 46% and the growth inhibition ([13]; at 33.0 µM) was 91% (active). The growth inhibition ([13]; at 100.0 µM) was 86% (active), the growth inhibition [14, 17] was 35% and the growth inhibition [14, 18] was 80% (active). The growth inhibition ([14]; at 50.0 µM) was 44.7%, the growth inhibition ([15]; at 1.2 µM) was -18% and the growth inhibition ([15]; at 3.7 µM) was -14%. For the same compound, the growth inhibition ([15]; at 11.0 µM) was 19%, the growth inhibition ([15]; at 33.0 µM) was 53% and the growth inhibition ([15]; at 100.0 µM) was 83% (active).

With `CCc1nc2ccc(N=Nc3c(O)ccc4ccccc34)cc2[nH]1` the growth inhibition ([2]; at 1.2 µM) was 14%, the growth inhibition ([2]; at 3.7 µM) was 10% and the growth inhibition ([2]; at 11.0 µM) was 19%. The growth inhibition ([2]; at 33.0 µM) was 30%, the growth inhibition ([2]; at 100.0 µM) was 96% (active) and the growth inhibition ([3]; at 1.2 µM) was -5%. The growth inhibition ([3]; at 3.7 µM) was 4%, the growth inhibition ([3]; at 11.0 µM) was 23% and the growth inhibition ([3]; at 33.0 µM) was 63%. For the same compound, the growth inhibition ([3]; at 100.0 µM) was 93% (active), the growth inhibition ([16]; at 1.2 µM) was 0% and the growth inhibition ([16]; at 3.7 µM) was -10%. For the same compound, the growth inhibition ([16]; at 11.0 µM) was -6%, the growth inhibition ([16]; at 33.0 µM) was -2% and the growth inhibition ([16]; at 100.0 µM) was 96% (active). The growth inhibition ([4]; at 1.2 µM) was 6%, the growth inhibition ([4]; at 3.7 µM) was 6% and the growth inhibition [4, 17] was -23%. The growth inhibition ([4]; at 11.0 µM) was 8%, the growth inhibition ([4]; at 33.0 µM) was 34% and the growth inhibition [4, 18] was 25%. The growth inhibition ([4]; at 50.0 µM) was 89% (active), the growth inhibition ([4]; at 100.0 µM) was 95% (active) and the growth inhibition ([5]; at 1.2 µM) was 0%. For the same compound, the growth inhibition ([5]; at 3.7 µM) was 7%, the growth inhibition [5, 17] was -49% and the growth inhibition ([5]; at 11.0 µM) was 10%. For the same compound, the growth inhibition ([5]; at 33.0 µM) was 21%, the growth inhibition [5, 18] was 65% and the growth inhibition ([5]; at 50.0 µM) was 93.2% (active). For the same compound, the growth inhibition ([5]; at 100.0 µM) was 93% (active), the growth inhibition ([6]; at 1.2 µM) was -15% and the growth inhibition ([6]; at 3.7 µM) was -29%. The growth inhibition ([6]; at 11.0 µM) was -20%, the growth inhibition ([6]; at 33.0 µM) was 32% and the growth inhibition ([6]; at 100.0 µM) was 93% (active). The growth inhibition [7, 17] was -4%, the growth inhibition [7, 18] was 21% and the growth inhibition ([7]; at 50.0 µM) was 92.5% (active). The growth inhibition ([8]; at 1.2 µM) was 2%, the growth inhibition ([8]; at 3.7 µM) was 1% and the growth inhibition ([8]; at 11.0 µM) was -5%. The growth inhibition ([8]; at 33.0 µM) was 9%, the growth inhibition ([8]; at 100.0 µM) was 95% (active) and the growth inhibition [9, 17] was 9%. The growth inhibition [9, 18] was 41%, the growth inhibition ([9]; at 50.0 µM) was 91.9% (active) and the growth inhibition ([10]; at 1.2 µM) was -3%. It also gave a growth inhibition ([10]; at 3.7 µM) of -11%, a growth inhibition [10, 17] of -9% and a growth inhibition ([10]; at 11.0 µM) of -18%. The growth inhibition ([10]; at 33.0 µM) was 13%, the growth inhibition [10, 18] was 92% (active) and the growth inhibition ([10]; at 50.0 µM) was 92.2% (active). The growth inhibition ([10]; at 100.0 µM) was 95% (active), the growth inhibition ([11]; at 1.2 µM) was -13% and the growth inhibition ([11]; at 3.7 µM) was 12%. The growth inhibition ([11]; at 11.0 µM) was -5%, the growth inhibition ([11]; at 33.0 µM) was 12% and the growth inhibition ([11]; at 100.0 µM) was 96% (active). The growth inhibition ([12]; at 1.2 µM) was -15%, the growth inhibition ([12]; at 3.7 µM) was -10% and the growth inhibition ([12]; at 11.0 µM) was -18%. For the same compound, the growth inhibition ([12]; at 33.0 µM) was 17%, the growth inhibition ([12]; at 100.0 µM) was 95% (active) and the growth inhibition ([13]; at 1.2 µM) was 1%. The growth inhibition ([13]; at 3.7 µM) was 17%, the growth inhibition ([13]; at 11.0 µM) was 24% and the growth inhibition ([13]; at 33.0 µM) was 57%. For the same compound, the growth inhibition ([13]; at 100.0 µM) was 95% (active), the growth inhibition [14, 17] was -22% and the growth inhibition [14, 18] was 46%. For the same compound, the growth inhibition ([14]; at 50.0 µM) was 90.1% (active), the growth inhibition ([15]; at 1.2 µM) was -8% and the growth inhibition ([15]; at 3.7 µM) was -10%. For the same compound, the growth inhibition ([15]; at 11.0 µM) was 1%, the growth inhibition ([15]; at 33.0 µM) was 21% and the growth inhibition ([15]; at 100.0 µM) was 95% (active).
